Sampled rows, rich in hits. Any-hit rate of the full collection: about 6.6%.
TGFb SMAD3 inh: qHTS for Inhibitors of TGF-b; HepG2 CAGA-GFP TGF-b/SMAD3 reporter, GFP fluorescence, 18 h; TGF-beta stimulated, 500 pg/mL final; Potency, µM (doses to about 46.1 µM), for inactives: at the top dose activity, negative = inhibition, usual class: inhibitors; 1.2% of 410,000 active; note: % is set by controls: 0 for no effect and ±100 for the full control effect; nearly all actives have a fitted effect of over 65% in size
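First, reporter cells (HEPG2 CAGA-GFP) rested 2 h at 37 degrees C. Next, compounds were pinned in and TGF-beta added to 500 pg/mL final. After 18 h, GFP was imaged per cell and summed per well.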
KB-V1 MDR tox: qHTS assay for MDR1-selective chemotherapeutics: Primary screen using the drug-selected MDR subline cells KB-V1; KB-V1 MDR cells viability, CellTiter-Glo, 72 h; Potency, µM (titrated, usually from 46.1 µM), actives largely listed as cytotoxic; 3.4% of 400,000 active; AID 1347076, 2019; note: % is set by controls: 0 for no effect and ±100 for the full control effect; nearly all actives have a fitted effect of over 60% in size
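Cells of the MDR subline KB-V1 are plated, dosed with compound at multiple concentrations, and incubated 72 h at 37 degrees C; CellTiter-Glo is then added and luminescence read after 10 min.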
HepG2 viability: qHTS for Inhibitors of TGF-b: Cytotox Counterscreen; Potency, µM (top dose mostly 46.1 µM), for inactives: at the highest dose activity change, negative = cytotoxicity, hits mostly cytotoxic; 0.76% of 410,000 active; HepG2 CAGA-GFP viability, ATP luminescence, 18 h
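CellTiter-Glo luminescence gave cytotoxicity after 18 hours at 37 degrees C. The cells were HepG2 CAGA-GFP in 1% FBS DMEM, stimulated with 500 pg/mL TGF-beta after compound addition. %Activity was normalised to no-cell wells (complete cell-killing) and DMSO (no toxicity), and curves were fitted and classified.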
HT1080NT lethal: qHTS for induction of synthetic lethality in tumor cells producing 2HG: qHTS for the HT-1080-NT fibrosarcoma cell line; Potency, µM (doses to about 46.1 µM), inactives show top-dose activity, negative = less viability, most hits filed as cytotoxic; 1.6% of 360,000 active; HT-1080-NT fibrosarcoma viability, CellTiter-Glo ATP luminescence, 48 h;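 note: NT is the 2HG producing partner of a matched IDH1 knockdown line; 0% = DMSO-treated cells and -100% = media-only wells without cells; nearly all actives have a fitted effect of over 55% in size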
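Viability of the 2HG-overproducing fibrosarcoma line after 48 hours of compound exposure at 37 degrees C was determined by luminescence with CellTiter-Glo, and concentration-effect curves were then fitted and categorized.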
KB-3-1 cytotox: qHTS assay for MDR1-selective chemotherapeutics: Primary screen using the parental adenocarcinoma cell KB-3-1; KB-3-1 viability, CellTiter-Glo ATP luminescence, 72 h; Potency, µM (series often up to 46.1 µM), usual class: cytotoxic; 1.4% of 400,000 active; AID 1347075, 2019; note: % is set by controls: 0 for no effect and ±100 for the full control effect; nearly all actives have a fitted effect of over 60% in size
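Here the drug-naive KB-3-1 line serves as comparator for MDR sub-line selectivity; cells received compound titrations, 72 h at 37 °C, then CellTiter-Glo readout.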
HT1080 IDH1KD tx: qHTS for induction of synthetic lethality in tumor cells producing 2HG: qHTS for the HT-1080-IDH1KD cell line; HT-1080 IDH1 knockdown viability, ATP luminescence, 48 h; Potency, µM (highest dose often 46.1 µM), for the others: top-dose activity, negative = toxicity, usual class: cytotoxic; 2% of 360,000 active; AID 686971, 2013;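 note: 0% = DMSO wells and -100% = cell-free medium wells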
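Viability of IDH1-knockdown HT-1080 fibrosarcoma cells was assessed by CellTiter-Glo after 48 h at 37 °C with titrated compound; concentration-effect curves were classified by fit quality and response size.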
An asterisk follows results filed as active; ! = repeats disagree. Calls come from the whole dose curve; as a rule, active = well fitted curve in the direction sought with a large enough effect; inconclusive = small, poorly fitted or top-dose-only effect, or another doubt; inactive = no such curve, though single readings can be large; an effect the other way counts as inactive or inconclusive. Potency is the fitted concentration of half-maximal effect.

`CC(=O)Nc1ccn(C2CC3OCC(NC(=O)C(Cc4ccccc4)NC(=O)OC(C)(C)C)C3O2)c(=O)n1` (centres undefined) gave TGFb SMAD3 inh 0% and HepG2 viability 7%.
CC(C)C[C@H]1CN([C@@H](CC(C)C)CN2CCCC2CN2C(=S)NC[C@@H]2Cc2ccc(O)cc2)C(=S)N1CC1CCCCC1 (some centres undefined) was read as TGFb SMAD3 inh inconclusive, KB-V1 MDR tox 21µM*, HepG2 viability -28%, HT1080NT lethal 2%, KB-3-1 cytotox inconclusive and HT1080 IDH1KD tx 3%.
O=S(=O)(C/C(=C/CO)S(=O)(=O)c1ccccc1)c1ccccc1 was read as TGFb SMAD3 inh inconclusive, KB-V1 MDR tox inconclusive, HepG2 viability 16µM*, HT1080NT lethal 7.1µM*, KB-3-1 cytotox inconclusive and HT1080 IDH1KD tx 2µM*.
COc1cc(CNCCc2c[nH]c3ccccc23)ccc1OCc1ccc(F)cc1 was read as TGFb SMAD3 inh inconclusive, KB-V1 MDR tox 5.2µM*, HepG2 viability -115%, HT1080NT lethal -23%, KB-3-1 cytotox inactive and HT1080 IDH1KD tx inconclusive.
`Cc1ccc(OCCSCc2nnc(NC(=O)Nc3cccc(Cl)c3)s2)cc1` gave TGFb SMAD3 inh inconclusive, KB-V1 MDR tox inconclusive, HepG2 viability -11%, HT1080NT lethal inconclusive, KB-3-1 cytotox 5.8µM* and HT1080 IDH1KD tx inconclusive.
CCC(=O)N1CCc2cc(S(=O)(=O)CCC(=O)Nc3ccc(OC(F)(F)F)cc3)ccc21 was read as TGFb SMAD3 inh 11µM*, KB-V1 MDR tox inactive, HepG2 viability -18% and KB-3-1 cytotox inactive.
Screening COc1ccc(S(=O)(=O)Nc2ccc3oc4c(c3c2)CCCC4)cc1 returned TGFb SMAD3 inh 13µM*, KB-V1 MDR tox inconclusive, HepG2 viability -102% and KB-3-1 cytotox inactive.
For CC(C)c1ccc(NC(=O)c2csnn2)cc1 the results were TGFb SMAD3 inh 11%, KB-V1 MDR tox inactive, HepG2 viability -21%, HT1080NT lethal 2%, KB-3-1 cytotox inconclusive and HT1080 IDH1KD tx 5%.
Screening N#C/C(=C/c1ccc2c(c1)OCO2)C(=O)NCCc1c[nH]c2ccccc12 returned TGFb SMAD3 inh -7%, KB-V1 MDR tox 15µM*, HepG2 viability -36%, HT1080NT lethal inconclusive, KB-3-1 cytotox inactive and HT1080 IDH1KD tx inconclusive.
For COc1ccc(NC(=O)c2oc3ccccc3c2NC(=O)Cc2coc3cc(C)ccc23)cc1 the results were TGFb SMAD3 inh 5%, KB-V1 MDR tox inactive, HepG2 viability -11% and KB-3-1 cytotox inactive.
`CCC(=O)N1CCCC1(C)C(=O)Nc1ccc(C)c(C)c1` (centres undefined) gave TGFb SMAD3 inh -5%, KB-V1 MDR tox inactive, HepG2 viability 4%, HT1080NT lethal 12%, KB-3-1 cytotox inactive and HT1080 IDH1KD tx inconclusive.
Screening COC(=O)c1ccc2c(=O)n(CCCCCC(=O)NC(C)C)c(=O)[nH]c2c1 returned TGFb SMAD3 inh 25µM*!, KB-V1 MDR tox inactive, HepG2 viability -23%, HT1080NT lethal -13%, KB-3-1 cytotox inconclusive and HT1080 IDH1KD tx 24%.
For Cc1ccc(C(=O)OCn2ncc(Cl)c(Cl)c2=O)cc1 the results were TGFb SMAD3 inh inconclusive, KB-V1 MDR tox inconclusive, HepG2 viability -103%, HT1080NT lethal 5.8µM*, KB-3-1 cytotox 4.6µM* and HT1080 IDH1KD tx 5.2µM*.
For Cc1nc2ccc(NS(=O)(=O)c3c(C)c(C)cc(C)c3C)cc2s1 the results were TGFb SMAD3 inh -13%, KB-V1 MDR tox inconclusive, HepG2 viability -7%, HT1080NT lethal inconclusive, KB-3-1 cytotox inconclusive and HT1080 IDH1KD tx 23µM*.
Screening NC1=CC(=O)C(=O)c2ccccc21 returned TGFb SMAD3 inh inconclusive, KB-V1 MDR tox inconclusive, HepG2 viability -99%, HT1080NT lethal -16%, KB-3-1 cytotox inactive and HT1080 IDH1KD tx -20%.
`CCOc1ccc(NCc2cccn2-c2nnc(N3CCC(C(=O)NCCOC)CC3)s2)cc1` gave HepG2 viability -4%.
`CCc1ccc(OCc2ccccc2C(=O)Nc2ccc3nc(C)cc(N)c3c2)cc1` gave TGFb SMAD3 inh 4µM*, KB-V1 MDR tox inconclusive, HepG2 viability 4µM* and KB-3-1 cytotox 16µM*.
COCCCN1CC(=O)N2C(c3ccccc3)c3[nH]c4ccccc4c3C[C@H]2C1=O (some centres undefined) was read as TGFb SMAD3 inh -18%, KB-V1 MDR tox inactive, HepG2 viability -14%, HT1080NT lethal -10%, KB-3-1 cytotox inactive and HT1080 IDH1KD tx -6%.
COc1cc(C(=O)Nc2ccc3nc4n(c(=O)c3c2)CCCCC4)cc(OC)c1OC was read as TGFb SMAD3 inh -2%, KB-V1 MDR tox inactive, HepG2 viability -13%, HT1080NT lethal inconclusive, KB-3-1 cytotox inactive and HT1080 IDH1KD tx 18µM*.
CC(=O)c1cccc(-c2ccnc3c2CC(C(=O)NCC2CCOCC2)O3)c1 (centres undefined) was read as TGFb SMAD3 inh -9%, KB-V1 MDR tox inactive, HepG2 viability -23%, HT1080NT lethal inconclusive, KB-3-1 cytotox 4.6µM* and HT1080 IDH1KD tx inconclusive.
CCOc1ccc(-n2ccnc2SCC(=O)Nc2ccc3c(c2)OCO3)cc1 was read as TGFb SMAD3 inh -13% and HepG2 viability -24%.
Cc1cc(C)c(C)c(S(=O)(=O)N2CCN(CC(=O)c3c(N)n(Cc4ccccc4)c(=O)n(C)c3=O)CC2)c1C was read as TGFb SMAD3 inh inconclusive, KB-V1 MDR tox 15µM*, HepG2 viability 1%, HT1080NT lethal 9%, KB-3-1 cytotox inconclusive and HT1080 IDH1KD tx 6%.
`O=C(NCCO)c1ccc(-c2nnc(Nc3ccc(OC(F)(F)Cl)cc3)c3ccccc23)cc1` gave TGFb SMAD3 inh 11µM*, KB-V1 MDR tox inactive, HepG2 viability -78% and KB-3-1 cytotox inactive.
Screening Nc1ccccc1OC1=NS(=O)(=O)c2ccccc21 returned KB-V1 MDR tox inactive and KB-3-1 cytotox inconclusive.

Bioassay records deposited in PubChem BioAssay by National Center for Advancing Translational Sciences (NCATS).
